Screens as filed in PubChem.
A selection: hits, their analogues and other compounds. The true share with any hit is near 12%.
Cav3 T inh = blocks human Cav3.2 T-type calcium channel | O95180 | hit rate 4% among 100,000 | AID 449739 | Cav3.2-expressing cells, Fluo-4 calcium fluorescence FDSS; active compounds read low | B-score at 10 µM;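 active means single-dose well whose peak fluorescence ratio is a statistical outlier from its plate by either plate-standardised score or position-corrected B-score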
hDAT+cocaine = changed human dopamine transporter uptake under cocaine IC80; Q01959; LLC-PK1 hDAT cells, [14C]-dopamine uptake with cocaine IC80; actives deviate in either direction; B-score at 10 µM; hit rate 1.3% among 110,000;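 active means Z score or B-score, a plate-position-corrected score, falls beyond the plate's 99.7% confidence bounds, in either direction; inactive means both scores lie inside the 99.7% bounds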
Target sequence (Q01959 whole entry, looked up): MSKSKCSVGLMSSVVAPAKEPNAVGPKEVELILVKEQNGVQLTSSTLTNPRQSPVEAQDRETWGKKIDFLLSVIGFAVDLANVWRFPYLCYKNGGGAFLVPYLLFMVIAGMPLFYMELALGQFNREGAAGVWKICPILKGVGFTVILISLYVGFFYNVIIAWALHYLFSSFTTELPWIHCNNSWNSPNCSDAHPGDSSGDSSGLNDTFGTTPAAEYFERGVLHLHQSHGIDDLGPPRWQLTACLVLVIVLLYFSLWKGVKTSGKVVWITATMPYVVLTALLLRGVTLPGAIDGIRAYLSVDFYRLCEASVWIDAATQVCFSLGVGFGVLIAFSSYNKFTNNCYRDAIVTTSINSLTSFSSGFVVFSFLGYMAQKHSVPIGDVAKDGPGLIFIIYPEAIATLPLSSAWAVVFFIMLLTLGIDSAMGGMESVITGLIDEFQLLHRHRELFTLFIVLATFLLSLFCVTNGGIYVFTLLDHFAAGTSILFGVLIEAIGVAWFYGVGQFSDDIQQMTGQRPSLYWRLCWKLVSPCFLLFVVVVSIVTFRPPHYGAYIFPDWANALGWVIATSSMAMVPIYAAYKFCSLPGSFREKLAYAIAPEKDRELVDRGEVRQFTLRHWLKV
PostGolgi ctrl = growth of the yeast control strain, post-Golgi counter-screen; efflux-deficient yeast background strain, growth absorbance A615, 16 h; inhibition, % at 10 µM; hit rate 5% among 98,000; AID 738
PLAP act = activators of human placental alkaline phosphatase | P05187 | purified PLAP enzyme, luminescent substrate read-out; active compounds read high | activation fold at 20 µM | hit rate 1.2% among 96,000 | AID 696; in the data active means activation fold above about 2
PostGolgi yeast = growth inhibition of a yeast mutant, post-Golgi transport screen; post-Golgi transport phenotypic cell assay; inhibition, % at 10 µM; AID 739; hit rate 0.9% among 98,000;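 further: yeast cells grown in 1536-well plates; yeast grown about 18 h at 30C before absorbance read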
D1 allo mod = D1 dopamine receptor (human) allosteric modulation. P21728. hit rate 5.9% among 58,000. AID 641. B-score at 10 µM. HEK293 D1, CRE-luciferase, dopamine EC30 potentiation; actives deviate in either direction;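 active means luminescence count or its row- and column-corrected plate score outside the 99.7% band of the plate's sample wells, on either side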
Each line names hits and unclear results; the compound was inactive in the other large screens. Unless noted, no stated cut-off is given here; in the data, active means inhibition above about 30%; inactive means the rest.

O=C(O)c1cn(-c2ccc(F)c(F)c2)c2c(F)c(F)c(F)c(F)c2c1=O	none (no result: D1 allo mod)
Cc1ccccc1S(=O)(=O)Cc1ccc(C(=O)NCCCOC(C)C)o1	none
CCCC(=O)N1CCN(c2ccc(NC(=O)c3cc4ccccc4o3)cc2Cl)CC1	PostGolgi ctrl 50, PostGolgi yeast 86
CCCCNS(=O)(=O)c1ccc2nc(SCC(=O)c3ccc(C#N)cc3)[nH]c2c1	PLAP act 2
COc1ccc(C(O)c2nc3ccccc3s2)cc1 (stereo not drawn)	hDAT+cocaine -1.9 (no result: Cav3 T inh)
CCN(CC)S(=O)(=O)c1cc(NC(=O)C(=O)c2c(-c3ccccc3)cc3ccccn23)ccc1C	Cav3 T inh -4.64 (no result: D1 allo mod)
CCOC(=O)c1cc2c(ccn2C)n1CC(=O)N1CCN(c2ccccc2OC)CC1	PostGolgi yeast 32
Cc1ccc2c(CC(=O)NCc3ccc4c(c3)OCO4)coc2c1	Cav3 T inh -4.6
CCOc1cc(S(=O)(=O)N2CCN(c3ccc(F)cc3)CC2)c(OCC)cc1-n1cnnn1	PostGolgi ctrl 82
CCn1c(/C=C/N(C)c2ccccc2)[n+](CC)c2ccc(Cl)cc21	none (no result: D1 allo mod)
COCCOC(=O)C1=C(C)N=C2SCCC(=O)N2C1c1cccc(Br)c1 (stereo not drawn)	none
COc1ccc(COC(=O)NNC(=O)c2ccccc2Cl)cc1	none (no result: D1 allo mod)
Cc1cc(C)c2c(=O)n(CC(=O)NCCCN3CCN(c4ccccc4F)CC3)sc2n1	none (no result: Cav3 T inh, hDAT+cocaine)
Cn1c(-c2ccccc2)cnc1SCc1nc2ccccc2c(=O)[nH]1	PLAP act 2.5
CS/C(=N\S(=O)(=O)c1cccs1)NC(=O)CSc1nc2ccccc2s1	none (no result: D1 allo mod)
CCn1ncc(C2=NOC(C(=O)NCc3ccc(OC)cc3)C2)c1C (stereo not drawn)	none
c1ccc(Cn2nnnc2C(c2ccncc2)N2CCOCC2)cc1 (stereo not drawn)	none
C=CCn1c(SC(C)CC)nc(O)cc1=O (stereo not drawn)	none (no result: D1 allo mod)
COC(=O)c1ccccc1NC(=O)CN1CCC(n2nnc3cc(F)ccc32)CC1	none (no result: D1 allo mod)
Cc1cccc(Nc2nnc(-c3ccc(C(=O)N4C[C@H]5C[C@H](C4)c4cccc(=O)n4C5)cc3)c3ccccc23)c1	hDAT+cocaine 1.8 (no result: D1 allo mod)
CCOC(=O)c1c(-c2cccc(C)c2)csc1NC(=O)C1CC=CCC1C(=O)O (stereo not drawn)	Cav3 T inh -8.9 (no result: D1 allo mod)
O=C(CC1(C(F)(F)F)OCCO1)Nc1ccc2c(c1)OCO2	none
CN1CC(=O)NC1=NC(=O)C12CC3CC(CC(C3)C1)C2	PLAP act 2.6
O=C1c2ccccc2C(Nc2ccc(F)cc2F)N1CCN1CCOCC1 (stereo not drawn)	none
CCN(CC)S(=O)(=O)c1cccc(NC(=O)COC(=O)c2cc(C)oc2C)c1	Cav3 T inh -5.99 (no result: D1 allo mod)
COC(=O)C1=C(C)N=c2s/c(=C/c3cccs3)c(=O)n2C1c1cccs1 (stereo not drawn)	none
CCOC(=O)C1=CN(c2cccc(F)c2)C=C(C(=O)OCC)C1c1cc(OC)c(O)c([N+](=O)[O-])c1	none (no result: D1 allo mod)
O=C(CSc1nnc(CNc2cccc(Cl)c2)o1)OC1CCCCC1	PostGolgi ctrl 31 (no result: D1 allo mod)
Cc1ccc(OCCNC(=O)c2ccccc2N)cc1	none (no result: PLAP act)
Cc1c(C(=O)NC2=NCCS2)oc2ccccc12	D1 allo mod -4.9
CCCc1cc(=O)oc2c(CN3CCCC3)c(O)c(Cl)cc12	PLAP act 2.9 (no result: D1 allo mod)
CCCCOC(=O)n1c(SCC(=O)N(CC)CC)nc2ccccc21	hDAT+cocaine 3.9, PostGolgi ctrl 31
COc1cc(/C=C/C(=O)NNc2c(F)c(F)cc(F)c2F)ccc1OC(F)F	Cav3 T inh -4.34 (no result: D1 allo mod)
O=C(CCC1CCCCC1)N1CCN(Cc2ccc3c(c2)OCO3)CC1	PostGolgi ctrl 38.3, PostGolgi yeast 73.3
Cc1nonc1NC(=O)CSc1nc2cc(Cl)ccc2c2c1CCCC2	D1 allo mod -2.49
OC(CN1CCN(c2ccccn2)CC1)Cn1c2ccccc2c2ccccc21 (stereo not drawn)	D1 allo mod -2.7
CN(Cc1ccccc1)S(=O)(=O)c1ccc(NC(=S)NC(=O)C2CCCC2)cc1	none (no result: D1 allo mod)
CN(Cc1nc(-c2cccnc2)no1)S(=O)(=O)c1ccc(Br)cc1	none
CCOC(=O)c1c(NC(=O)c2cc(CC(C)C)on2)sc(C(C)=O)c1C	none (no result: D1 allo mod)
CCCn1c(=O)c2ccccc2n2c(SCc3cc(=O)n4ccsc4n3)nnc12	none (no result: Cav3 T inh, hDAT+cocaine, PostGolgi ctrl, PLAP act, PostGolgi yeast)
CSCC[C@H](NC(=O)OC(C)(C)C)c1nnc(SCC(N)=O)o1	D1 allo mod -2.2
Cc1ccc(NC(=O)c2sc3ccccc3c2Cl)nc1	PostGolgi ctrl 31 (no result: D1 allo mod)
